The source of these data is paper PMC9838217, “Structure of SALL4 zinc finger domain reveals link between AT-rich DNA binding and Okihiro syndrome”.

Positions count from the first letter of the chain named.

Test in all cases: HT-SELEX; high values mean tight binding
Holding throughout (conditions): protein: recombinant; vector His6-GST; dsDNA, one strand shown

In one test the target is T1, SALL4 ZFC4 WT (HT-SELEX) (Mus musculus, UniProt Q8BX22 870-940).
T1 sequence: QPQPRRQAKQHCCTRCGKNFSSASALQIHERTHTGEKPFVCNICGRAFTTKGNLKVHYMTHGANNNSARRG
In a few lines:
(§1)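 Binding signal is expressed as fold change in each canonical k-mer's read fraction over the initial random library. To obtain it, 1 µg of purified recombinant mouse SALL4 zinc finger cluster 4 (residues 870–940) was incubated for 10 min at room temperature with library DNA (1.5 µg first cycle, 200 ng later cycles) in 100 µl of 10 mM Tris–HCl pH 7.5, 50 mM NaCl, poly(dI-dC) and DTT. Ni2+ bead-captured complexes went through washing, PCR amplification and reselection for up to 6 cycles, in triplicate, before MiSeq sequencing and scanning for 6-mers.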

For test [1], the target named is T2, SALL4 ZFC4 R900W (HT-SELEX) (Mus musculus, UniProt Q8BX22 870-940, R900W).
T2 sequence: T1 sequence with R31W
In a few lines:
as §1

Test [2] has as its target T3, SALL4 ZFC4 G921D (HT-SELEX) (Mus musculus, UniProt Q8BX22 870-940, G921D).
T3 sequence: T1 sequence with G52D
The procedure, abridged:
as §1

Take AGAGGG: the binding signal was 0.489 ± 0.0115 fold-change vs cycle 0 with SALL4 ZFC4 WT (HT-SELEX), 0.556 ± 0.0501 fold-change vs cycle 0 in test [1] and 0.655 ± 0.0298 fold-change vs cycle 0 in test [2].

Regarding CATTGC, the binding signal worked out at 0.645 ± 0.0305 fold-change vs cycle 0 with SALL4 ZFC4 WT (HT-SELEX), 0.712 ± 0.0136 fold-change vs cycle 0 in test [1] and 0.825 ± 0.0379 fold-change vs cycle 0 in test [2].

With AATTCC, the binding signal with SALL4 ZFC4 WT (HT-SELEX) worked out at 1.34 ± 0.0764 fold-change vs cycle 0; in test [1], 1.36 ± 0.0844 fold-change vs cycle 0; in test [2] it was 1.31 ± 0.0693 fold-change vs cycle 0.

With AGAACA, the binding signal is 1.26 ± 0.0155 fold-change vs cycle 0 with SALL4 ZFC4 WT (HT-SELEX), 1.39 ± 0.0297 fold-change vs cycle 0 in test [1] and 1.34 ± 0.0563 fold-change vs cycle 0 in test [2].

Consider AAAGCT, for which the binding signal in the test with SALL4 ZFC4 WT (HT-SELEX) amounted to 1.01 ± 0.0609 fold-change vs cycle 0; in test [1], 1.13 ± 0.0411 fold-change vs cycle 0; in test [2], 1.17 ± 0.0323 fold-change vs cycle 0.

As for AGCTCA, the values for the binding signal (with SALL4 ZFC4 WT (HT-SELEX); in test [1]; in test [2]) were 0.694 ± 0.0391 fold-change vs cycle 0, 0.773 ± 0.0155 fold-change vs cycle 0 and 0.872 ± 0.0134 fold-change vs cycle 0, respectively.

For the sequence AACCTC, the binding signal in the test with SALL4 ZFC4 WT (HT-SELEX) was 0.87 ± 0.0372 fold-change vs cycle 0; in test [1] it was 0.961 ± 0.043 fold-change vs cycle 0; in test [2], 1.02 ± 0.0516 fold-change vs cycle 0.

For the sequence CTAAAC, the binding signal was determined as 1.16 ± 0.0729 fold-change vs cycle 0 with SALL4 ZFC4 WT (HT-SELEX), 1.33 ± 0.0737 fold-change vs cycle 0 in test [1] and 1.27 ± 0.0849 fold-change vs cycle 0 in test [2].

For the sequence TCAGGA, the values for the binding signal (with SALL4 ZFC4 WT (HT-SELEX); in test [1]; in test [2]) were 0.887 ± 0.0551 fold-change vs cycle 0, 1.02 ± 0.0319 fold-change vs cycle 0 and 1.03 ± 0.0207 fold-change vs cycle 0, respectively.

For the sequence AACCGT, the binding signal in the test with SALL4 ZFC4 WT (HT-SELEX) was 0.674 ± 0.0289 fold-change vs cycle 0; in test [1], 0.776 ± 0.0238 fold-change vs cycle 0; in test [2], 0.826 ± 0.0315 fold-change vs cycle 0.

With AGGTAC, the binding signal with SALL4 ZFC4 WT (HT-SELEX) came to 0.804 ± 0.0355 fold-change vs cycle 0; in test [1] it was 0.942 ± 0.0186 fold-change vs cycle 0; in test [2] it was 0.9735 ± 0.00829 fold-change vs cycle 0.

Consider ATCCAA, for which the figures for the binding signal (with SALL4 ZFC4 WT (HT-SELEX); in test [1]; in test [2]) were 1.28 ± 0.0363 fold-change vs cycle 0, 1.37 ± 0.0499 fold-change vs cycle 0 and 1.32 ± 0.0492 fold-change vs cycle 0, respectively.

With ATGACA, the binding signal amounted to 1.36 ± 0.0915 fold-change vs cycle 0 with SALL4 ZFC4 WT (HT-SELEX), 1.41 ± 0.0578 fold-change vs cycle 0 in test [1] and 1.39 ± 0.11 fold-change vs cycle 0 in test [2].

Turning to ATACCC, the values for the binding signal (with SALL4 ZFC4 WT (HT-SELEX); in test [1]; in test [2]) were 0.85 ± 0.0409 fold-change vs cycle 0, 0.935 ± 0.04 fold-change vs cycle 0 and 0.962 ± 0.0418 fold-change vs cycle 0, respectively.

AAAATT: the binding signal in the test with SALL4 ZFC4 WT (HT-SELEX) stood at 3.32 ± 0.292 fold-change vs cycle 0; in test [1], 2.14 ± 0.119 fold-change vs cycle 0; in test [2], 1.94 ± 0.175 fold-change vs cycle 0.

In the case of GAGTAC, the figures for the binding signal (with SALL4 ZFC4 WT (HT-SELEX); in test [1]; in test [2]) were 0.903 ± 0.0224 fold-change vs cycle 0, 0.992 ± 0.045 fold-change vs cycle 0 and 1.04 ± 0.0172 fold-change vs cycle 0, respectively.

On to TCTCAA, for which the binding signal stood at 1.28 ± 0.029 fold-change vs cycle 0 in the test with SALL4 ZFC4 WT (HT-SELEX), 1.413 ± 0.011 fold-change vs cycle 0 in test [1] and 1.34 ± 0.061 fold-change vs cycle 0 in test [2].

With AACTTC, the binding signal is 1.37 ± 0.0514 fold-change vs cycle 0 with SALL4 ZFC4 WT (HT-SELEX), 1.52 ± 0.0544 fold-change vs cycle 0 in test [1] and 1.4 ± 0.0625 fold-change vs cycle 0 in test [2].

As for AACTAC, the binding signal with SALL4 ZFC4 WT (HT-SELEX) worked out at 1.27 ± 0.0931 fold-change vs cycle 0; in test [1] it was 1.37 ± 0.099 fold-change vs cycle 0; in test [2] it was 1.32 ± 0.108 fold-change vs cycle 0.

In the case of ATTACG, the values for the binding signal (with SALL4 ZFC4 WT (HT-SELEX); in test [1]; in test [2]) were 1.22 ± 0.102 fold-change vs cycle 0, 1.27 ± 0.0629 fold-change vs cycle 0 and 1.23 ± 0.0609 fold-change vs cycle 0, respectively.

ATATAG: the binding signal with SALL4 ZFC4 WT (HT-SELEX) was 2.33 ± 0.245 fold-change vs cycle 0; in test [1] it was 1.9 ± 0.143 fold-change vs cycle 0; in test [2], 1.74 ± 0.201 fold-change vs cycle 0.

CATTAA: the binding signal in the test with SALL4 ZFC4 WT (HT-SELEX) amounted to 2.01 ± 0.0894 fold-change vs cycle 0; in test [1] it was 1.95 ± 0.11 fold-change vs cycle 0; in test [2] it was 1.74 ± 0.165 fold-change vs cycle 0.

On to TCAGCA, for which the binding signal was 0.676 ± 0.0405 fold-change vs cycle 0 with SALL4 ZFC4 WT (HT-SELEX), 0.74 ± 0.0606 fold-change vs cycle 0 in test [1] and 0.841 ± 0.0603 fold-change vs cycle 0 in test [2].

Turning to AATCGC, the figures for the binding signal (with SALL4 ZFC4 WT (HT-SELEX); in test [1]; in test [2]) were 0.437 ± 0.0162 fold-change vs cycle 0, 0.483 ± 0.0175 fold-change vs cycle 0 and 0.628 ± 0.0598 fold-change vs cycle 0, respectively.

With GGAGAA, the binding signal in the test with SALL4 ZFC4 WT (HT-SELEX) was determined as 0.849 ± 0.0319 fold-change vs cycle 0; in test [1], 0.985 ± 0.0471 fold-change vs cycle 0; in test [2] it was 0.959 ± 0.0602 fold-change vs cycle 0.

With TATACA, the binding signal with SALL4 ZFC4 WT (HT-SELEX) was determined as 2.08 ± 0.107 fold-change vs cycle 0; in test [1], 1.99 ± 0.114 fold-change vs cycle 0; in test [2], 1.77 ± 0.145 fold-change vs cycle 0.

For ATCCTC, the binding signal was found to be 0.944 ± 0.0401 fold-change vs cycle 0 with SALL4 ZFC4 WT (HT-SELEX), 1.06 ± 0.0699 fold-change vs cycle 0 in test [1] and 1.09 ± 0.0423 fold-change vs cycle 0 in test [2].

GGAGTA: the binding signal in the test with SALL4 ZFC4 WT (HT-SELEX) is 0.898 ± 0.0231 fold-change vs cycle 0; in test [1], 0.991 ± 0.0565 fold-change vs cycle 0; in test [2], 1.01 ± 0.0114 fold-change vs cycle 0.

In the case of CATGTA, the binding signal was determined as 1.28 ± 0.0897 fold-change vs cycle 0 in the test with SALL4 ZFC4 WT (HT-SELEX), 1.37 ± 0.0595 fold-change vs cycle 0 in test [1] and 1.35 ± 0.123 fold-change vs cycle 0 in test [2].

Consider GATGAA, for which the binding signal in the test with SALL4 ZFC4 WT (HT-SELEX) worked out at 1.45 ± 0.0431 fold-change vs cycle 0; in test [1] it was 1.54 ± 0.0399 fold-change vs cycle 0; in test [2], 1.43 ± 0.0787 fold-change vs cycle 0.
